Test results from PubChem BioAssay (NCI).
About 83,000 compounds went through this panel and 20% of them were active in at least one assay; those are over-represented in the sample as a whole.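 Treatment: one concentration, 48 hours, 96-well format. Scoring: percent growth, with anything below 10 considered active.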 Active and inactive are the calls of the source.

Key:
Assay in all cases: NCI-60 one-dose screen, 48 h (100 = growth as untreated, 0 = no growth, -100 = all killed)
Conditions in all cases: 10 µM unless noted
NCI-H23 lung = system: NCI-H23 lung
NCI-H226 lung = system: NCI-H226 lung
NCI-H322M lung = system: NCI-H322M lung
HOP-62 NSCLC = system: HOP-62 NSCLC
NCI-H460 lung = system: NCI-H460 lung
HOP-92 NSCLC = system: HOP-92 NSCLC
NCI-H522 lung = system: NCI-H522 lung
A549/ATCC NSCLC = system: A549/ATCC NSCLC
786-0 renal = system: 786-0 renal
COLO 205 colon = system: COLO 205 colon
K-562 leukemia = system: K-562 leukemia
MALME-3M melanoma = system: MALME-3M melanoma
MDA-MB-231 breast = system: MDA-MB-231 breast
RXF 393 renal = system: RXF 393 renal
SF-268 CNS = system: SF-268 CNS
SF-295 CNS = system: SF-295 CNS
SF-539 CNS = system: SF-539 CNS
UACC-257 melanoma = system: UACC-257 melanoma
M14 melanoma = system: M14 melanoma
DU-145 prostate = system: DU-145 prostate

Measured: growth

CCCCN(CCCC)P(=O)(Oc1ccccc1)Oc1ccccc1
inactive: NCI-H23 lung 53.7% | NCI-H226 lung 73.9% | NCI-H322M lung 85.1% | HOP-62 NSCLC 85.8% | NCI-H460 lung 59.9% | HOP-92 NSCLC 48.3% | NCI-H522 lung 37.9% | A549/ATCC NSCLC 49% | 786-0 renal 75% | COLO 205 colon 75.2% | K-562 leukemia 46.2% | MALME-3M melanoma 119% | MDA-MB-231 breast 69.3% | RXF 393 renal 55.8% | SF-268 CNS 84% | SF-295 CNS 64.5% | SF-539 CNS 100% | UACC-257 melanoma 70.4% | M14 melanoma 52.3%

CC[C@H](C)[C@@H]1OC(=O)C(C)(C)[C@H](O)[C@H](Cc2ccccc2)OC(=O)[C@H](C(C)C)OC(=O)[C@@H](NC(=O)c2cccc(NC=O)c2O)[C@@H](C)OC1=O
inactive: NCI-H23 lung 36.4% | NCI-H226 lung 51.2% | NCI-H322M lung 78.9% | HOP-62 NSCLC 45% | NCI-H460 lung 19% | HOP-92 NSCLC 68% | NCI-H522 lung 38.9% | A549/ATCC NSCLC 49.5% | 786-0 renal 64.5% | COLO 205 colon 43.6% | DU-145 prostate 62.7% | MALME-3M melanoma 77.4% | MDA-MB-231 breast 59.1% | RXF 393 renal 87.1% | SF-268 CNS 62.1% | SF-295 CNS 28% | SF-539 CNS 52.8% | UACC-257 melanoma 32.3% | M14 melanoma 62.8%

Nc1ccc2c(c1)oc1ccccc12
inactive: NCI-H23 lung 97.3% | NCI-H226 lung 93.1% | NCI-H322M lung 102% | HOP-62 NSCLC 103% | NCI-H460 lung 111% | HOP-92 NSCLC 89.4% | NCI-H522 lung 95.9% | A549/ATCC NSCLC 89% | 786-0 renal 95.7% | COLO 205 colon 123% | DU-145 prostate 103% | K-562 leukemia 89.5% | MDA-MB-231 breast 80.2% | RXF 393 renal 92.4% | SF-268 CNS 83.3% | SF-295 CNS 102% | SF-539 CNS 104% | UACC-257 melanoma 92.6% | M14 melanoma 101%

CC1(C)N=C(N)N=C(N)N1c1ccc(CCC(=O)Nc2ccc(S(=O)(=O)F)cc2)c(Cl)c1
inactive: NCI-H23 lung 29.9% | NCI-H226 lung 46.6% | NCI-H322M lung 57.9% | HOP-62 NSCLC 19.9% | HOP-92 NSCLC 33.7% | 786-0 renal 20.6% | COLO 205 colon 45.3% | DU-145 prostate 40.2% | MALME-3M melanoma 83.1% | MDA-MB-231 breast 51.7% | SF-268 CNS 28.1% | SF-295 CNS 30% | SF-539 CNS 11.9% | M14 melanoma 23.4%
active: NCI-H460 lung 6.19% | NCI-H522 lung -0.414% | A549/ATCC NSCLC -5.32%

COc1cccc(C=NC(Cc2cnc[nH]2)C(=O)O)c1O (centres undefined)
inactive: NCI-H23 lung 107% | NCI-H226 lung 94.8% | NCI-H322M lung 95.5% | HOP-62 NSCLC 87.6% | NCI-H460 lung 107% | HOP-92 NSCLC 56% | NCI-H522 lung 59.3% | A549/ATCC NSCLC 91.5% | 786-0 renal 97.2% | COLO 205 colon 122% | DU-145 prostate 121% | K-562 leukemia 135% | MDA-MB-231 breast 102% | SF-268 CNS 112% | SF-295 CNS 70.3% | SF-539 CNS 93.1% | UACC-257 melanoma 46.7% | M14 melanoma 89.7%
active: RXF 393 renal 3.56%

N#CC1C(C#N)C2CCC1C1C2N1c1ccccc1 (centres undefined)
inactive: NCI-H23 lung 117% | NCI-H226 lung 101% | NCI-H322M lung 92.3% | HOP-62 NSCLC 97.4% | NCI-H460 lung 108% | HOP-92 NSCLC 74.5% | NCI-H522 lung 108% | A549/ATCC NSCLC 126% | 786-0 renal 107% | COLO 205 colon 103% | DU-145 prostate 118% | MALME-3M melanoma 85.7% | MDA-MB-231 breast 110% | RXF 393 renal 103% | SF-268 CNS 104% | SF-295 CNS 103% | SF-539 CNS 104% | UACC-257 melanoma 117% | M14 melanoma 101%

Cc1ccc(C(=O)NCCCOc2ccc(N3C(N)=NC(N)=NC3(C)C)cc2Cl)cc1S(=O)(=O)F
inactive: NCI-H23 lung 84.4% | NCI-H226 lung 91.9% | NCI-H322M lung 92.5% | HOP-62 NSCLC 94.7% | NCI-H460 lung 46.2% | HOP-92 NSCLC 69.1% | NCI-H522 lung 78.3% | A549/ATCC NSCLC 77.5% | 786-0 renal 91% | COLO 205 colon 87.7% | DU-145 prostate 126% | MALME-3M melanoma 70.4% | MDA-MB-231 breast 98.6% | SF-268 CNS 54.3% | SF-295 CNS 111% | SF-539 CNS 54.1% | M14 melanoma 76.7%

CC(=O)O[C@@H]1CC[C@]2(C)[C@H]3CC[C@]4(C)C(=O)CC[C@H]4[C@@H]3C[C@@H]3SC(N)=N[C@@]32C1
active: NCI-H522 lung 8.26%
inactive: NCI-H23 lung 79.6% | NCI-H226 lung 83.4% | NCI-H322M lung 89.7% | HOP-62 NSCLC 70.1% | NCI-H460 lung 38.7% | HOP-92 NSCLC 78.8% | A549/ATCC NSCLC 47.4% | 786-0 renal 58.8% | COLO 205 colon 48.8% | DU-145 prostate 79.2% | MALME-3M melanoma 55.4% | MDA-MB-231 breast 68.2% | RXF 393 renal 79.7% | SF-268 CNS 73.9% | SF-295 CNS 42.7% | SF-539 CNS 51.3% | UACC-257 melanoma 67.1% | M14 melanoma 41.1%

O=C([O][Hg][CH2]C1COCC([CH2][Hg][O]C(=O)c2ccccc2)O1)c1ccccc1 (centres undefined)
active: NCI-H522 lung -53.3% | COLO 205 colon -23.1% | K-562 leukemia 4.71% | MALME-3M melanoma -80.5% | UACC-257 melanoma -69.4%
inactive: NCI-H23 lung 90.2% | NCI-H226 lung 106% | NCI-H322M lung 110% | HOP-62 NSCLC 127% | NCI-H460 lung 106% | HOP-92 NSCLC 77% | A549/ATCC NSCLC 105% | 786-0 renal 104% | MDA-MB-231 breast 105% | RXF 393 renal 87.5% | SF-268 CNS 104% | SF-295 CNS 96.8% | SF-539 CNS 113% | M14 melanoma 71.7%

COC(=O)CCC1=C(C)c2cc3[n-]c(cc4nc(cc5[n-]c(cc1n2)c(CCC(=O)OC)c5C)C=C4C)cc3C.[Cd+2]
inactive: NCI-H23 lung 19.1% | NCI-H226 lung 19.8% | NCI-H322M lung 95.5% | HOP-62 NSCLC 65.7% | A549/ATCC NSCLC 56.1% | 786-0 renal 75.2% | COLO 205 colon 22.4% | MALME-3M melanoma 20.5% | MDA-MB-231 breast 34.9% | RXF 393 renal 65.7% | SF-268 CNS 11.6% | SF-295 CNS 61.9% | SF-539 CNS 62.2% | UACC-257 melanoma 78.7% | M14 melanoma 57.9%
active: NCI-H460 lung -27.3% | HOP-92 NSCLC 3.42% | NCI-H522 lung -70.1% | DU-145 prostate 9.35%

O=NNc1ccccn1
active: DU-145 prostate 5.33%
inactive: NCI-H23 lung 79.4% | NCI-H226 lung 91.1% | NCI-H322M lung 126% | HOP-62 NSCLC 90.3% | NCI-H460 lung 41.7% | HOP-92 NSCLC 92.1% | NCI-H522 lung 64.3% | A549/ATCC NSCLC 95.1% | 786-0 renal 106% | COLO 205 colon 95.8% | K-562 leukemia 77.7% | MDA-MB-231 breast 91.2% | RXF 393 renal 83.8% | SF-268 CNS 91.1% | SF-295 CNS 96% | SF-539 CNS 94.3% | UACC-257 melanoma 94.9% | M14 melanoma 87.3%

CC(=O)O[C@H]1CC[C@]2(C)[C@H]3CC[C@]4(C)[C@@H](OC(C)=O)CC[C@H]4[C@@H]3[C@@H](C)[C@]2(O)C1
inactive: NCI-H23 lung 111% | NCI-H226 lung 104% | NCI-H322M lung 106% | HOP-62 NSCLC 105% | NCI-H460 lung 116% | HOP-92 NSCLC 108% | NCI-H522 lung 94.8% | A549/ATCC NSCLC 114% | 786-0 renal 103% | COLO 205 colon 104% | DU-145 prostate 107% | K-562 leukemia 85.1% | MDA-MB-231 breast 108% | RXF 393 renal 114% | SF-268 CNS 112% | SF-539 CNS 99.6% | UACC-257 melanoma 127% | M14 melanoma 109%

COC(=O)[C@@]1(C)CC[C@]2(C)CC[C@]3(C)C4=CC=C5C(=CC(=O)C(O)=C5C)[C@]4(C)CC[C@@]3(C)[C@@H]2C1
active: NCI-H23 lung -72.6% | NCI-H226 lung -59.1% | NCI-H322M lung -95.3% | HOP-62 NSCLC -90.6% | NCI-H460 lung -83% | HOP-92 NSCLC -86.7% | NCI-H522 lung -78.3% | 786-0 renal -90% | COLO 205 colon -77.2% | DU-145 prostate -96.7% | K-562 leukemia -54.4% | MALME-3M melanoma -87.3% | MDA-MB-231 breast -93.4% | RXF 393 renal -84% | SF-268 CNS -83.2% | SF-295 CNS -91.8% | SF-539 CNS -99.6% | UACC-257 melanoma -88.3% | M14 melanoma -94%

CC(=O)O[C@H]1CC[C@@]2(C)C(=CC[C@H]3[C@@H]4C[C@@H](N5CC5)[C@H](C(C)=O)[C@@]4(C)CC[C@@H]32)C1
inactive: NCI-H23 lung 98.5% | NCI-H226 lung 92.2% | NCI-H322M lung 110% | HOP-62 NSCLC 83.4% | NCI-H460 lung 93.2% | HOP-92 NSCLC 80.7% | NCI-H522 lung 88.7% | 786-0 renal 101% | COLO 205 colon 99.2% | DU-145 prostate 105% | K-562 leukemia 72.4% | MALME-3M melanoma 98.1% | MDA-MB-231 breast 91.4% | RXF 393 renal 103% | SF-268 CNS 93.2% | SF-295 CNS 97.5% | SF-539 CNS 88.8% | UACC-257 melanoma 112% | M14 melanoma 95.6%

COc1cc(NCCCN=C(N)N)c2ncccc2c1
inactive: NCI-H23 lung 14.1% | NCI-H226 lung 86.2% | NCI-H322M lung 74% | HOP-62 NSCLC 73% | NCI-H460 lung 96.4% | HOP-92 NSCLC 56.7% | 786-0 renal 95.4% | COLO 205 colon 89.8% | DU-145 prostate 103% | K-562 leukemia 93.7% | MALME-3M melanoma 21.1% | MDA-MB-231 breast 64.8% | RXF 393 renal 102% | SF-268 CNS 25.2% | SF-295 CNS 88.6% | UACC-257 melanoma 90.3% | M14 melanoma 100%
active: NCI-H522 lung -10.2%
